A selection: hits, their analogues and other compounds. The true share with any hit is near 28%.
CYP2C19 inhib: blocks human cytochrome P450 2C19; 21% of 96,000 active; CYP2C19 Supersomes, luciferin-H EGE luminescence, 30 min; P33261; inhibition, % at 5 µM;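 active means CYP2C19 inhibition above a set limit at 5 µM in the primary screen, cut at about 50% in these data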;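 further: plate controls were negative control wells for no effect and 2.5 mM tranylcypromine positive control for full effect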
CYP2C9 inhib: human CYP2C9 inhibition; P11712; CYP2C9 Supersomes, luciferin-H conversion, luminescence; inhibition, % at 5 µM; 20% of 96,000 active;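 active means blocking of liver enzyme CYP2C9 beyond about 50% at 5 µM, limit read from the data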
CYP2C9 act: increases human cytochrome P450 2C9 activity. recombinant CYP2C9, luciferin-H conversion, luminescence; stronger effect = higher value; factor 1 = untreated enzyme, 0 = blocked. activation factor at 5 µM. AID 1024. 1.4% of 96,000 active. P11712;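 active means activation factor of 2 or more for CYP2C9 at a 5 µM dose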;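 further: 0 = sulfaphenazole-blocked wells and 1 = vehicle-only wells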
hDAT+cocaine: changed human dopamine transporter uptake under cocaine IC80 | B-score at 10 µM | AID 449768 | 1.3% of 110,000 active | LLC-PK1 hDAT cells, [14C]-dopamine uptake with cocaine IC80; actives deviate in either direction | Q01959;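 active means Z score or B-score, a plate-position-corrected score, falls beyond the plate's 99.7% confidence bounds, in either direction; inactive means both scores lie inside the 99.7% bounds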;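 further: scored against the spread of the other compound wells on the same plate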
CYP2C19 act: cytochrome P450 2C19 (human) activation; P33261; recombinant CYP2C19, luciferin-H EGE luminescence; stronger effect = higher value; 0 = fully inhibited enzyme, 1 = untreated enzyme; activation factor at 5 µM; 96,000 tested, under 10 active; AID 1025;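 active means activation factor of at least 2 at 5 µM in the primary screen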;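 further: 0 = wells with 2.5 mM tranylcypromine and 1 = vehicle-only wells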
D1 allo mod: allosteric modulators of human D1 dopamine receptor; B-score at 10 µM; 5.9% of 58,000 active; AID 641; P21728; HEK293 D1, CRE-luciferase, dopamine EC30 potentiation; actives deviate in either direction;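 active means luminescence count or its row- and column-corrected plate score outside the 99.7% band of the plate's sample wells, on either side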
Target sequence (P21728 whole entry, looked up): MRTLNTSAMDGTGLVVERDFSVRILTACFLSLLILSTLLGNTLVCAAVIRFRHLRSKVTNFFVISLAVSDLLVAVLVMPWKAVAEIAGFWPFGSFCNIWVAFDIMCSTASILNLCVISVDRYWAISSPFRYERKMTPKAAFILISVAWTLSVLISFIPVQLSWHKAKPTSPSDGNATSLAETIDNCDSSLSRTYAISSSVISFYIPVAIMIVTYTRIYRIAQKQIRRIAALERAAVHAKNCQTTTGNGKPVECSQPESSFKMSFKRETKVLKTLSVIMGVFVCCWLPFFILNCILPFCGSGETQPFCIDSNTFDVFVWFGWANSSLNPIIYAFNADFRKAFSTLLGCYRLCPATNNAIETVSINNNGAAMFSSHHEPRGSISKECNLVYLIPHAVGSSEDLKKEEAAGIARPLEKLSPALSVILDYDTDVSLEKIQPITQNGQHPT
An asterisk follows results filed as active; . = no result given.

SMILES	CYP2C19 inhib	CYP2C9 inhib	CYP2C9 act	hDAT+cocaine	CYP2C19 act	D1 allo mod
Cc1cc(NC(=O)CSc2nccn2-c2ccc(F)cc2)no1	69*	19	0.8	-0.22	0.3	-0.79
Cc1cccc(C)c1NC(=O)C(c1ccc([N+](=O)[O-])cc1)N1CCCCC1 (configuration not stated)	0	-9	1.1	-0.61	1	.
O=C1C=C(NCc2ccco2)CC(c2ccc(Cl)cc2)C1 (configuration not stated)	62*	32	0.7	0.23	0.4	-0.62
Cc1cc(C(=O)OC2CCOC2=O)c2ccccc2n1 (configuration not stated)	8	4	1	-0.94	0.9	.
O=C1CC(N2CCC(c3nc4ccccc4o3)CC2)C(=O)N1c1ccc(Cl)c(C(F)(F)F)c1 (configuration not stated)	8	40	0.6	-0.28	0.9	1.4
COC(=O)c1cc(-c2c(C)oc3cc(OC(C)C)ccc3c2=O)c(C)o1	60*	67*	0.3	1.1	0.4	0.45
Clc1ccc(CSc2cc3c(nn2)-c2ccccc2CC3)cc1	25	8	0.9	-0.59	0.8	.
Cc1ccc2nc(NC3=NCN(CCN4CCOCC4)CN3)nc(C)c2c1	.	.	.	.	.	-0.011
CCCC(=O)Nc1ccccc1-c1nnc(SC)[nH]c1=O	-8	23	0.8	-0.026	1.1	0.99
COc1cc2[nH]c(=O)c(C(=O)NCCCN3CCCCC3)c(O)c2cc1OC	52*	28	0.7	0.64	0.5	-4.3*
Cn1c(SCC(=O)N2CCCCC2)nc2cccnc21	9	0	1	-0.92	0.9	-0.097
O=C(CCn1c(=S)[nH]c2cc3c(cc2c1=O)OCO3)N1CCN(C2CCCCC2)CC1	.	.	.	.	.	0.036
Cc1cc(C(=O)CSc2nc(N)cc(=O)[nH]2)c(C)n1CCc1ccc(F)cc1	27	11	0.9	-1.4	0.7	.
CCC(=Nc1ccc(Cc2ccncc2)cc1)c1c(O)n(C)c(=O)n(C)c1=O	96*	92*	0.1	.	0	-0.48
Cc1ccc(NCc2nc3ccccc3n2C)cc1	96*	31	0.7	-1.3	0	-4.1*
O=C(CCCc1nc(-c2ccc(Cl)cc2)no1)N1CCOCC1	.	.	.	0.09	.	-1.4
Cc1ccc(C)c(NC(=O)Cn2nc(-c3ccccc3)nc2-c2ccccc2)c1	20	-20	1.2	-0.24	0.8	.
Cc1sc2nc(C)n(/N=C/c3ccccc3)c(=O)c2c1C	77*	-3	1	0.071	0.2	.
Cc1onc(-c2ccccc2Cl)c1C(=O)Nc1ccccc1	.	.	.	0.17	.	.
Cc1ccccc1OCC(=O)Nc1cccc(N(C)S(C)(=O)=O)c1	69*	79*	0.2	-0.35	0.3	0.023
O=C(CSc1nc2ccc([N+](=O)[O-])cc2[nH]1)NCCc1ccccc1	82*	81*	0.2	-1.9	0.2	.
Cc1ccc(CSC2=Nc3ccccc3C3=NC(CCC(=O)NCc4ccco4)C(=O)N23)cc1 (configuration not stated)	21	87*	0.1	2.5	0.8	1.3
CC(C)NC(=O)c1cc(-n2cnnc2)ccc1Cl	-5	-4	1	-0.23	1.1	.
CCCCC1=NN2C(=N)CC(=O)N=C2S1	9	12	0.9	0.64	0.9	.
Cc1ccc2c(c1C)NC(C)CC2C (configuration not stated)	-14	-19	1.2	0.89	1.1	0.031
SMILES	CYP2C19 inhib	CYP2C9 inhib	CYP2C9 act	hDAT+cocaine	CYP2C19 act	D1 allo mod
Cn1c(SCc2nc3ccccc3s2)nnc1-c1cccs1	92*	35	0.7	0.1	0.1	-0.58
CN(c1cccc(NC(=O)CCSc2ccccc2)c1)S(C)(=O)=O	78*	68*	0.3	-1.1	0.2	-0.38
CC(C)Sc1nnc(-c2c[nH]c3ccccc23)n1C	68*	19	0.8	-0.085	0.3	0.017
Cc1ccc(S(=O)(=O)Nc2ccc(S(=O)(=O)N3CCCC3)cc2)cc1	68*	98*	0	-0.55	0.3	-0.44
Cc1ccc(NC(=O)CS(=O)CC(=O)Nc2ccc3c(c2)OCO3)cc1Cl (configuration not stated)	11	51*	0.5	-7.6*	0.9	.
CCN(CC)CCCN(Cc1cc2ccc(C)c(C)c2[nH]c1=O)C(=O)NC1CCCCC1	-5	-2	1	1.7	1.1	.
Cc1ccc2[nH]cc(C(=O)CN3CCN(C)CC3)c2c1	-9	-7	1.1	-0.08	1.1	.
COc1ccc(N2CCN(C(CNC(=O)c3cccc(Cl)c3)c3cccnc3)CC2)cc1 (configuration not stated)	34	56*	0.4	0.61	0.7	-0.92
Cc1ccc2nc(SCC(=O)Nc3ccc4c(c3)OCCO4)[nH]c2c1	32	83*	0.2	-0.054	0.7	.
CS(=O)(=O)Nc1ccc2c(c1)C(=O)OC2	-10	-12	1.1	0.4	1.1	0.14
COc1ccc(CCNS(=O)(=O)c2cccc(C)c2)cc1OC	98*	89*	0.1	1.2	0	.
CCC(C)NC(=O)CNS(=O)(=O)c1ccc(C)cc1 (configuration not stated)	.	.	.	-0.23	.	.
C=CCNc1nc(-c2ccc(OC)cc2OC)cs1	57*	-8	1.1	0.56	0.4	.
CCOc1ccc(N(CC(=O)Nc2ccccc2C(=O)NCc2ccco2)S(C)(=O)=O)cc1	23	70*	0.3	1.1	0.8	.
Cc1cc(OC(=O)c2ccccc2Br)cc(=O)n1C	6	-30	1.3	0.28	0.9	.
CCOC(=O)C(C)Sc1nnc(Cn2c(=O)sc3ccccc32)n1-c1ccccc1 (configuration not stated)	69*	80*	0.2	.	0.3	0.31

Bioassay records: PubChem, several laboratories
